According to PubChem BioAssay (Tox21):
“And” between values parts separate entries of the source, which are not always exact repeats. Identical values can stand only once. Results filed as inconclusive are left out. Entries that show only a call come without a potency. More than one record can exist for a structure, and the calls need not agree. The source made the active and inactive calls. Unless noted, the call rests on the fitted dose curve; in most records, active means well fitted curve in the direction sought with a large enough effect in the repeat runs; inconclusive means weak or mixed curves; inactive means no such curve, though single readings can be large; an effect the other way counts as inactive or inconclusive.

Columns and labels:
[1] = qHTS assay for small molecules that induce genotoxicity in human embryonic kidney cells expressing luciferase-tagged ATAD5 (AID 651632); further: nearly all actives have a fitted effect of over 15% in size
In short: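 Cells were seeded at 2,000 per well, dosed with compound, and incubated 16 hr at 37C in 5% CO2. Luciferase activity was then quantified after a 30 min room-temperature incubation with Amplite.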

[2] = qHTS assay for small molecules that induce genotoxicity in human embryonic kidney cells expressing luciferase-tagged ATAD5 - cell viability (AID 651634; calls by dose curve; further: nearly all actives have a fitted effect of over 25% in size; further: potency means the concentration at half of the fitted maximal effect)
In short: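 Cells (HEK293T, luciferase-tagged ATAD5) are seeded at 2,000 per well, dosed with compound or DMSO vehicle, and incubated 15.5 hr at 37C and 5% CO2. CellTiter-Fluor is added for 30 min before fluorescence is measured.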

[3] = qHTS assay to test for compound auto fluorescence at 590 nm (red) in HepG2 cells (AID 720674)
In short: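 Red autofluorescence (Ex/Em 540/590 nm, Rose Bengal sodium equivalents) was measured in HepG2 cells, 2,000 per well in MEM plus 10% FBS, plated overnight at 37 C. Readings were taken 1 hr after adding 23 nL compound or DMSO, at 37 C and 5% CO2.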

[4] = qHTS assay to test for compound auto fluorescence at 535 nm (green) in HepG2 cells (AID 720675)
[5] = qHTS assay to test for compound auto fluorescence at 590 nm (red) in HEK293 cells (AID 720679)
In short: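 Plates of HEK293 cells (10% dialyzed FBS) are treated with 23 nL compound or DMSO vehicle after a 4-5 hr attachment period, incubated overnight at 37C, and read for red fluorescence at 540/590nm.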

[6] = qHTS assay to test for compound auto fluorescence at 460 nm (blue) in HEK293 cell free culture (AID 720681)
In short: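 Blue fluorescence (Ex 405/Em 460 nm, triamterene-equivalent) was read immediately after pin transfer of compound or DMSO into medium (DMEM, 10% FBS) without cells.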

[7] = qHTS assay to test for compound auto fluorescence at 535 nm (green) in HEK293 cell free culture (AID 720682)
In short: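 Using fluorescein as calibrant, autofluorescence was quantified at 485/535 nm in cell-free DMEM containing 10% FBS after pintool addition of compound or vehicle.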

[8] = qHTS assay to test for compound auto fluorescence at 590 nm (red) in HepG2 cell free culture (AID 720684)
In short: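 No cells present: MEM + 10% FBS only. Compound pinned in, red label read (540/590 nm). Activity = fluorescence equivalent to Rose Bengal sodium.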

[9] = qHTS assay to test for compound auto fluorescence at 460 nm (blue) in HepG2 cell free culture (AID 720685)
In short: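 Cell-free plates of MEM plus 10% FBS received 23 nL compound or DMSO vehicle; blue-channel (405/460 nm) intensity scored against triamterene as reference fluorophore.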

[10] = qHTS assay to test for compound auto fluorescence at 535 nm (green) in HepG2 cell free culture (AID 720686)
[11] = qHTS assay to test for compound auto fluorescence at 460 nm (blue) in HepG2 cells (AID 720687)
In short: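 Blue-channel autofluorescence (Ex/Em 405/460 nm, triamterene-equivalent) was measured after 1 hr compound exposure at 37 C, 5% CO2. Cells were HepG2, plated overnight at 37 C in MEM plus 10% FBS.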

[12] = qHTS assay to identify small molecule antagonists of the estrogen receptor alpha (ER-alpha) signaling pathway using the BG1 cell line - cell viability counter screen (AID 743081);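 further: compound given together with 17beta-estradiol as the ER stimulus; nearly all actives have a fitted effect of over 45% in size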; further: potency means the concentration at half of the fitted maximal effect
Aromatase (Homo sapiens) = Aromatase (Homo sapiens) (UniProt P11511); assay: qHTS assay to identify aromatase inhibitors (AID 743083); further: nearly all actives have a fitted effect of over 55% in size; further: potency means the concentration at half of the fitted maximal effect
Chain of Aromatase (Homo sapiens) (P11511 whole entry, looked up): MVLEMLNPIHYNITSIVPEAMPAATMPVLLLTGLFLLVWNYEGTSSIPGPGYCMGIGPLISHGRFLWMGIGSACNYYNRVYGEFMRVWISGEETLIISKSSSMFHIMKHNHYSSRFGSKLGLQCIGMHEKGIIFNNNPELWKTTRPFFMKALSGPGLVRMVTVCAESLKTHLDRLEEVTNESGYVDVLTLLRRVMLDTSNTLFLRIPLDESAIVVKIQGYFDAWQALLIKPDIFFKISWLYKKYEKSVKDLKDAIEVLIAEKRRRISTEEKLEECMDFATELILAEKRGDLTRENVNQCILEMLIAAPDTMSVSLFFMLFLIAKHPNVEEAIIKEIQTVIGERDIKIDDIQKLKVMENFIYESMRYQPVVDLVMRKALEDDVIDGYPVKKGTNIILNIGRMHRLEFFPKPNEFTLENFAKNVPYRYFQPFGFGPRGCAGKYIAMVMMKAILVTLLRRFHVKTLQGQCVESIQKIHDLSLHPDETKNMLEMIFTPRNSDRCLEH

[13] = qHTS assay to identify aromatase inhibitors - cell viability counter screen (AID 743084);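 further: cells stimulated with testosterone during compound exposure; nearly all actives have a fitted effect of over 55% in size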
[14] = target: Aryl hydrocarbon receptor (Homo sapiens) (UniProt P35869); assay: qHTS assay to identify small molecule that activate the aryl hydrocarbon receptor (AhR) signaling pathway (AID 743085); further: nearly all actives have a fitted effect of over 15% in size; further: potency means the concentration at half of the fitted maximal effect;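 on activation: HG2L7.5c1 human HepG2 liver cells with stably integrated DRE-driven firefly reporter; series mostly up to about 70 µM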
Chain of Aryl hydrocarbon receptor (Homo sapiens) (P35869 whole entry, looked up): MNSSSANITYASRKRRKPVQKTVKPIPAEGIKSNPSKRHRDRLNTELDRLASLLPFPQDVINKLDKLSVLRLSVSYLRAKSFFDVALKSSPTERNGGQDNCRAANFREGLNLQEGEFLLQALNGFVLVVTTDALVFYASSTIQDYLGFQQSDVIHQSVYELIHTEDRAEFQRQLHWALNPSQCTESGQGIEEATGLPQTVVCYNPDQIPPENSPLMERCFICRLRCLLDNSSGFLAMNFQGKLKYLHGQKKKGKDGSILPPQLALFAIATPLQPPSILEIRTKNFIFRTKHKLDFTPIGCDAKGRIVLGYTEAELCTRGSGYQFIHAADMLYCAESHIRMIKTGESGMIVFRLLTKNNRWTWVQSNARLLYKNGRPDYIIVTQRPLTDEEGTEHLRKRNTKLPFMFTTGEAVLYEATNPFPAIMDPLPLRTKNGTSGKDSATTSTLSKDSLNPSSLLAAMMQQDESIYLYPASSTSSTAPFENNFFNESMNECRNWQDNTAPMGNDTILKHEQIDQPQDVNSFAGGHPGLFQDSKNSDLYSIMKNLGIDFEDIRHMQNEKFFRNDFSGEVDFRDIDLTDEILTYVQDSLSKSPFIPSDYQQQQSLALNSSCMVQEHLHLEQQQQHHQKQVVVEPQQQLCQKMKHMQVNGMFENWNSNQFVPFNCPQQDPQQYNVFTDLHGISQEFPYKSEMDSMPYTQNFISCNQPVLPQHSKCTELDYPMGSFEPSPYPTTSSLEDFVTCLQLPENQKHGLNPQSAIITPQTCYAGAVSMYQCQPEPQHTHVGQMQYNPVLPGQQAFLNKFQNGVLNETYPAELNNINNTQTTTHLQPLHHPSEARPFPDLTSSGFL
In short: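 Measured in HG2L7.5c1 cells: CellTiter-Fluor signal (30 min incubation, 37C) for viability, then luciferase luminescence (30 min, room temperature). Compound contact time was 24 h at 37C, following a 5 h pre-incubation.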

[15] = qHTS assay to identify small molecule that activate the aryl hydrocarbon receptor (AhR) signaling pathway - cell viability counter screen (AID 743086);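 further: HepG2 liver cells carrying the AhR DRE luciferase reporter; series mostly up to about 70 µM; nearly all actives have a fitted effect of over 45% in size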
In short: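 Cytotoxicity counter screen: CellTiter-Fluor signal (30 min, 37 C) in 4000 HepG2 cells/well carrying the DRE-luciferase reporter, following 24 h compound exposure at 37 C.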

[16] = qHTS assay to identify small molecule phospholipidosis (PLD) inducers (AID 1259344; active means well fitted curve in the direction sought with a large enough effect; an effect the other way counts as inactive or inconclusive)
In short: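 Accumulated phospholipid, stained red by LipidTOX during 24 h compound treatment of HepG2 cells at 37 C, is quantified from images as pit number and intensity, normalised per cell using Hoechst-stained nuclei.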

[17] = target: Nuclear receptor subfamily 1 group I member 2 (Rattus norvegicus) (UniProt Q9R1A7); assay: Rat pregnane X receptor (rPXR) activation by small molecules, qHTS assay (AID 1346983); settings: rPXR luciferase reporter cells, One-Glo luminescence, 24 h; max activation: stronger effect = higher value; further: nearly all actives have a fitted effect of over 20% in size
Chain of Nuclear receptor subfamily 1 group I member 2 (Rattus norvegicus) (Q9R1A7 whole entry, looked up): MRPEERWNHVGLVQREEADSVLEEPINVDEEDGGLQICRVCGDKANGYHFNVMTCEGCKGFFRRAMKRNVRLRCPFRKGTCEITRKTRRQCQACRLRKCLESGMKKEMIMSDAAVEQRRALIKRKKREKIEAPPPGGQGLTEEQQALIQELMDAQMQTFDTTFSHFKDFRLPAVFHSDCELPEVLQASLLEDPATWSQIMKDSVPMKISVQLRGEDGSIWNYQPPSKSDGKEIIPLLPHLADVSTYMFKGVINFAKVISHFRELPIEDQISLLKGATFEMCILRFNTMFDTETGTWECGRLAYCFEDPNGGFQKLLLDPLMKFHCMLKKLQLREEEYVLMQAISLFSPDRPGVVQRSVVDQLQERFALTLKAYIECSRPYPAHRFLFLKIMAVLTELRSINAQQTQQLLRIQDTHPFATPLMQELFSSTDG
In short: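 Luminescent readout (One-Glo luciferase, 30 min room temperature) followed 24 hr compound treatment at 37 C of rPXR cells plated 2,000 per well and preincubated 5hr; qHTS format with compounds delivered in DMSO.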

[18] = target: Nuclear receptor subfamily 1 group I member 2 (Homo sapiens) (UniProt O75469); assay: CYP3A4 induction through human pregnane X receptor (PXR) by small molecules, qHTS assay (AID 1346984); further: nearly all actives have a fitted effect of over 40% in size; further: potency means the concentration at half of the fitted maximal effect
In short: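 Quantitative HTS in DPX-2 cells, i.e. HepG2 transfected with PXR response element and CYP3A4-promoter luciferase. Compounds in DMSO incubated 24hr at 37C; then P450-Glo CYP3A4 substrate, 3uM final, 3hr; One-Glo luminescence.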

[19] = qHTS assay to identify small molecule antagonists of the estrogen receptor alpha (ER-alpha) signaling pathway - cell viability counter screen (AID 743074; calls by dose curve;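 further: HEK293 cells carrying ER-alpha-UAS-bla reporter stimulated with 17beta-estradiol; nearly all actives have a fitted effect of over 45% in size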)

O=[N+]([O-])c1cc(I)c(O)c(I)c1
Potency [1]: inactive
Potency [2]: 23.7 µM (active)
outcome [3]: inactive
Potency [4]: inactive
outcome [5]: inactive
Potency [6]: inactive
Potency [7]: inactive
outcome [8]: inactive
Potency [9]: inactive
Potency [10]: inactive
Potency [11]: inactive
Potency [12]: 10.6 µM (active)
Potency (Aromatase (Homo sapiens)): inactive
Potency [13]: inactive
Potency [14]: inactive
Potency [15]: inactive
Potency [16]: inactive
max activation [17]: -2.81% (inactive)
Potency [18]: inactive

CN(C)CCCCCCN(C)C
Potency [2]: inactive
outcome [3]: inactive
Potency [4]: inactive
outcome [5]: inactive
Potency [6]: inactive
Potency [7]: inactive
outcome [8]: inactive
Potency [9]: inactive
Potency [10]: inactive
Potency [11]: inactive
Potency [19]: inactive
Potency [12]: inactive
Potency (Aromatase (Homo sapiens)): inactive
Potency [13]: inactive
Potency [14]: inactive
Potency [15]: inactive

O=S(=O)(O)c1cc(O)ccc1O
Potency [1]: inactive
Potency [2]: inactive
outcome [3]: inactive
Potency [4]: inactive
outcome [5]: inactive
Potency [6]: inactive
Potency [7]: inactive
outcome [8]: inactive
Potency [9]: inactive
Potency [10]: inactive
Potency [11]: inactive
Potency [19]: inactive
Potency [12]: inactive
Potency [15]: inactive
Potency [16]: inactive

CCOc1ccc2c3c1O[C@H]1[C@@H](O)C=C[C@H]4[C@@H](C2)N(C)CC[C@@]341
Potency [1]: inactive
Potency [2]: inactive
outcome [3]: inactive
Potency [4]: inactive
outcome [5]: inactive
Potency [6]: inactive
Potency [7]: inactive
outcome [8]: inactive
Potency [9]: inactive
Potency [10]: inactive
Potency [11]: inactive
Potency [19]: inactive
Potency [12]: inactive
Potency (Aromatase (Homo sapiens)): inactive
Potency [13]: inactive
Potency [15]: inactive
Potency [16]: inactive
max activation [17]: -1.03% (inactive)
Potency [18]: 7.94 µM (active)

CCC1(CC)C(=O)NC(=O)N(C)C1=O
Potency [1]: inactive
Potency [2]: inactive
outcome [3]: inactive
Potency [4]: inactive
outcome [5]: inactive
Potency [6]: inactive
Potency [7]: inactive
outcome [8]: inactive
Potency [9]: inactive
Potency [10]: inactive
Potency [11]: inactive
Potency [19]: inactive
Potency [12]: inactive
Potency (Aromatase (Homo sapiens)): inactive
Potency [13]: inactive
Potency [14]: inactive
Potency [15]: inactive
Potency [16]: inactive
max activation [17]: -3.02% (inactive)
Potency [18]: inactive

CN=C1CN(O)C(c2ccccc2)=c2cc(Cl)ccc2=N1
Potency [1]: inactive
Potency [2]: inactive
Potency [4]: inactive
outcome [5]: inactive
Potency [6]: inactive
Potency [7]: inactive
outcome [8]: inactive
Potency [9]: inactive
Potency [10]: inactive
Potency [11]: inactive
Potency [19]: inactive
Potency [12]: inactive
Potency (Aromatase (Homo sapiens)): inactive
Potency [13]: inactive
Potency [14]: inactive
Potency [15]: inactive
Potency [16]: inactive
max activation [17]: -1.86% (inactive) and 4.26% (inactive)
Potency [18]: inactive

Clc1ccc2c(c1)C(c1ccccc1)=NCc1nncn1-2
Potency [1]: inactive
Potency [2]: inactive
outcome [3]: inactive
Potency [4]: inactive
outcome [5]: inactive
Potency [6]: inactive
Potency [7]: inactive
outcome [8]: inactive
Potency [9]: inactive
Potency [10]: inactive
Potency [11]: inactive
Potency [19]: inactive
Potency [12]: inactive
Potency (Aromatase (Homo sapiens)): inactive
Potency [13]: inactive
Potency [14]: inactive
Potency [15]: inactive
Potency [16]: inactive
max activation [17]: -10.5% (inactive)
Potency [18]: inactive

CC(C)(O)[C@@H]1[C@H]2OC(=O)[C@@H]1[C@]1(O)C[C@H]3O[C@]34C(=O)O[C@H]2[C@]14C
Potency [1]: inactive
Potency [2]: inactive
outcome [3]: inactive
Potency [4]: inactive
outcome [5]: inactive
Potency [6]: inactive
Potency [7]: inactive
outcome [8]: inactive
Potency [9]: inactive
Potency [10]: inactive
Potency [11]: inactive
Potency [19]: inactive
Potency [12]: inactive
Potency [15]: inactive
Potency [16]: inactive
max activation [17]: -2.48% (inactive)
Potency [18]: inactive

CC1(C)S[C@@H]2[C@H](N)C(=O)N2[C@H]1C(=O)O
Potency [1]: inactive
Potency [2]: inactive
outcome [3]: inactive
Potency [4]: inactive
outcome [5]: inactive
Potency [6]: inactive
Potency [7]: inactive
outcome [8]: inactive
Potency [9]: inactive
Potency [10]: inactive
Potency [11]: inactive
Potency [19]: inactive
Potency [12]: inactive
Potency (Aromatase (Homo sapiens)): inactive
Potency [13]: inactive
Potency [14]: inactive
Potency [15]: inactive
Potency [16]: inactive
max activation [17]: -2.48% (inactive)
Potency [18]: inactive

CCC1(C)CC(=O)NC(=O)C1
Potency [1]: inactive
Potency [2]: inactive
outcome [3]: inactive
Potency [4]: inactive
outcome [5]: inactive
Potency [6]: inactive
Potency [7]: inactive
outcome [8]: inactive
Potency [9]: inactive
Potency [10]: inactive
Potency [11]: inactive
Potency [19]: inactive
Potency [12]: inactive
Potency (Aromatase (Homo sapiens)): inactive
Potency [13]: inactive
Potency [14]: inactive
Potency [15]: inactive
Potency [16]: inactive
max activation [17]: 0.0054% (inactive)
Potency [18]: inactive

CCC(N)Cc1c[nH]c2ccccc12 (stereo not drawn)
Potency [1]: inactive
Potency [2]: inactive
outcome [3]: inactive
Potency [4]: inactive
outcome [5]: inactive
Potency [6]: inactive
Potency [7]: inactive
outcome [8]: inactive
Potency [9]: inactive
Potency [10]: inactive
Potency [11]: inactive
Potency [19]: inactive
Potency (Aromatase (Homo sapiens)): inactive
Potency [13]: inactive
Potency [14]: inactive and 30.7 µM (active)
Potency [15]: inactive
Potency [16]: inactive
max activation [17]: -0.551% (inactive)
Potency [18]: inactive

CCC1(c2cnc[nH]2)Cc2ccccc2C1
Potency [1]: inactive
Potency [2]: inactive
outcome [3]: inactive
Potency [4]: inactive
outcome [5]: inactive
Potency [6]: inactive
Potency [7]: inactive
outcome [8]: inactive
Potency [9]: inactive
Potency [10]: inactive
Potency [11]: inactive
Potency [19]: inactive
Potency [12]: inactive
Potency (Aromatase (Homo sapiens)): 26.6 µM (active)
Potency [13]: inactive
Potency [14]: 23.7 µM (active) and 8.41 µM (active)
Potency [15]: inactive
Potency [16]: inactive

CCC(=O)O[C@@](Cc1ccccc1)(c1ccccc1)[C@@H](C)CN(C)C
Potency [1]: inactive
Potency [2]: inactive
outcome [3]: inactive
Potency [4]: inactive
outcome [5]: inactive
Potency [6]: inactive
Potency [7]: inactive
outcome [8]: inactive
Potency [9]: inactive
Potency [10]: inactive
Potency [11]: inactive
Potency [19]: inactive
Potency [15]: inactive
Potency [16]: inactive
max activation [17]: 0.731% (inactive)
Potency [18]: inactive
